Test results from PubChem BioAssay (NCI).
Compounds without any hit were thinned out: in the full panel of roughly 83,000, 20% have a hit.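 Percent growth is the endpoint: 0 to 100 indicates growth inhibition (40 means 60% inhibition), 0 means no net growth, and negative values indicate cell death.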 Unmarked numbers belong to inactive results. Calls of active or inactive are those of the source. How the source made its calls: active means growth percent below 10; inactive means the rest.

Tests used:
Assay in all cases: NCI-60 one-dose screen, 48 h (100 = growth as untreated, 0 = no growth, -100 = all killed)
Settings in all cases: 10 µM unless noted
[1] = tested on: DU-145 prostate
[2] = tested on: K-562 leukemia
[3] = tested on: MALME-3M melanoma
[4] = tested on: MDA-MB-231 breast
[5] = tested on: SF-268 CNS
[6] = tested on: SF-295 CNS
[7] = tested on: SF-539 CNS
[8] = tested on: UACC-257 melanoma
[9] = tested on: M14 melanoma
[10] = tested on: HCT-15 colon
[11] = tested on: HT29 colon
[12] = tested on: SNB-75 CNS
[13] = tested on: SNB-19 CNS
[14] = tested on: U251 CNS
[15] = tested on: PC-3 prostate
[16] = tested on: SK-MEL-5 melanoma
[17] = tested on: UACC-62 melanoma
[18] = tested on: SK-MEL-28 melanoma
[19] = tested on: LOX IMVI melanoma
[20] = tested on: RXF 393 renal

Row | SMILES | growth [1] | growth [2] | growth [3] | growth [4] | growth [5] | growth [6] | growth [7] | growth [8] | growth [9] | growth [10] | growth [11] | growth [12] [%] | growth [13] | growth [14] | growth [15] | growth [16] | growth [17] | growth [18] | growth [19] | growth [20]
1 | O=C(CC1Sc2ccccc2NC1=O)NNc1ccc(F)cc1 (configuration not stated) | 98% | 13.6% | 112% | 84.9% | 72.1% | 31% | 94.8% | 92.4% | 31.3% | 60.5% | 98.5% | 73.3 | 84.5% | 85.2% | 52.5% | 106% | 40% | 123% |  | 
2 | Cc1cc(=O)c2cc3nc(-c4cccnc4)oc3c(Br)c2o1 | 119% | 84% | 98.7% | 111% | 107% | 120% | 106% | 106% | 98.8% | 106% | 103% |  | 131% | 97.8% | 99.6% | 105% | 104% | 119% | 98% | 
3 | O=C(O)CC1Sc2ccccc2NC1=O (configuration not stated) | 116% | 70.4% | 106% | 108% | 100% | 104% | 145% | 98.5% | 89.5% | 109% |  | 94 | 108% | 103% | 92.1% | 175% | 105% | 126% | 96.4% | 
4 | CCCCNC(=O)NS(=O)(=O)c1ccc(N2N=C(c3ccc(C)cc3C)CC2c2ccc(N(C)C)cc2)cc1 (configuration not stated) | 84.8% | 44.4% | 101% | 80.1% | 79.9% |  | 62.6% | 66.1% |  | 35.3% |  | 75.4 | 75.6% | 37% | 38% | 47% | 54.8% | 45.5% | 52.2% | 79.5%
5 | NC(=O)CC1(O)C=C(Br)C(=O)C(Br)=C1 | 105% | -29.6% (active) | -34.3% (active) | 113% | 89.3% | 115% | 96.1% | 80.9% |  |  | 75.8% | 76.4 | 106% | 95.6% |  | 92.7% | 108% | 21.5% | 86.1% | -32.6% (active)
6 | CCC(=O)OC1=C(C)SC2=NC(c3ccc(Cl)c(Cl)c3)=CC(c3cc(OC)c(OC)c(OC)c3)N21 (configuration not stated) | 114% | 103% | 104% | 90.2% | 102% | 94.8% | 90.9% |  | 106% | 89.8% | 103% | 76.9 | 94.5% | 95.9% | 91.8% | 98.7% | 87.8% | 104% | 99.6% | 91%
7 | CC(/C=N/NC(=O)c1cc(-c2ccco2)[nH]n1)=C\c1ccccc1 | 101% | 86.6% | 91.3% | 102% | 93.9% | 69.9% | 102% | 89.9% | 95% | 93.2% | 113% | 66.8 | 100% | 96.7% | 92.1% | 98.8% |  | 104% | 97.9% | 
8 | CC1(C)N=C(N)N=C(N)N1c1ccc(Cl)c(Cl)c1 | 46.5% | 23.6% | 67.8% | 68.4% | 42.9% | 17.2% | 13.4% | 55.6% |  | 30.6% |  | 71.2 | 40.3% | 30.1% | 38.3% | 25.2% | 27.4% | 78.6% | 18.8% | 61.4%
9 | CN(C)CCCCNc1ccc(NCCCCN(C)C)c2c1C(=O)c1c(O)ccc(O)c1C2=O | 58.3% | -54.5% (active) | 130% | -78.2% (active) | 76.2% | -81.5% (active) |  | 99.5% | -63.3% (active) | -66.4% (active) | -52.3% (active) | 79.5 | 2.06% (active) | -85.6% (active) | -76.9% (active) | 89.4% | 104% | 112% | -79% (active) | -96% (active)
10 | COc1ccc(-c2cc(-c3ccc(Nc4nc(Nc5ccccc5)nc(Nc5ccc(Cl)cc5)n4)cc3)nc(N)c2C#N)cc1 | 33% | 4.07% (active) | -76.6% (active) | -27.4% (active) | -26.4% (active) | 34.4% | -54.9% (active) | -11.4% (active) |  | -33.6% (active) | 6.85% (active) | 26.7 | 71.9% | -57.9% (active) |  | -21.8% (active) | 22.8% | -72.9% (active) | -97.3% (active) | -12.1% (active)
11 | C=C(C=O)[C@@H]1CC=C(C=O)CC1 | -74.6% (active) | -23.2% (active) | -31.1% (active) | -25.9% (active) | -16.7% (active) | -15.7% (active) | -60.4% (active) | -9.83% (active) | 14.8% | -12% (active) | 13.2% | 32.9 | 55% | -8.31% (active) | 15.3% | -41.1% (active) |  | -43.3% (active) | -0.188% (active) | 
12 | CN(C)S(=O)(=O)n1cnc([C@@H]2[C@@H]3C(=O)OC[C@@H]3C[C@]23N=CN(Cc2ccccc2)C3=O)c1 | 111% | 116% | 110% | 112% | 95.6% | 105% | 98.5% | 116% |  | 98.4% | 89.7% | 67.5 | 98.2% | 107% |  | 102% | 106% | 108% | 101% | 126%
13 | O=C1Nc2ccccc2SC1C1SC(=S)N(Cc2ccccc2)C1=O (configuration not stated) | -34.7% (active) | 4.45% (active) | 53.7% | 94.8% | 37.7% | 63.2% | 90.7% | 88.3% | 94.5% | 103% |  | 51.4 | 107% | 98.3% | 88.4% | 95.9% | 98.5% | 58.8% | 86.2% | 
14 | CC/C=C/[C@@H]1C=C[C@@H]2CCC[C@H]2[C@@H]1CC[C@H](O)[C@H](C)N | -12.9% (active) | -18.6% (active) | -80.2% (active) | -22.5% (active) | 29.2% | -71.3% (active) | -67.6% (active) | -71.5% (active) | -76.4% (active) | -73.8% (active) | 2.11% (active) | 22.4 | -41.2% (active) | -79.7% (active) | 30.4% | -92.8% (active) | -42.1% (active) | -87.1% (active) | -91.6% (active) | 
15 | O=C(C[C@@]1(O)C(=O)Nc2c(Cl)ccc(Cl)c21)c1ccc(C2CC2)cc1 | 16.5% | 7.6% (active) | 41.9% | 45% | 54.8% | -9.37% (active) | -27.7% (active) | 73% |  | 19.1% | 12.4% |  | 36.8% | 31.3% | 31.4% | 38.8% | 42.1% | 52.6% | 38.1% | -10% (active)
16 | COc1ccc(-c2cc(-c3ccc(Nc4nc(Nc5ccccc5)nc(Nc5ccc(Cl)cc5)n4)cc3)nc(N)n2)cc1 | 100% | 23.7% | 79.2% | 49% | 75.8% | 64.1% | 76.9% | 77.1% |  | 76.6% | 52% | 55.6 | 68.7% | 24.7% |  | 60.7% | 58.8% | 84.8% | 55% | 75.6%
17 | CC1=CC(=O)C(C(C)C)=CC1=Nc1cc(Br)c(O)c(Br)c1 | 3.08% (active) | 0.315% (active) | 96.6% | 7.91% (active) | 27% | 17% | -33.6% (active) | 95.5% |  | 21% | 66.2% | 27.1 | 42.1% | 5.45% (active) |  | 13.9% | 22.7% | 42.6% | 24% | 5.99% (active)
